From the supplement of paper PMC6555819

These sequences were tested on VDR:RXRa (NR concentration 270 nM, RXRa partner concentration 90 nM) (assay: PBM binding z-score (relative to random genomic background probes); higher = stronger binding; sequences stand for … in GC…GCGATTGACAGCGTAGAATGAAGG).
Procedure, shortened: (§1)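 Binding z-scores take random background probes as their reference. They come from custom Agilent 4×180K protein-binding microarrays incubated 1 h with ligand-free nuclear receptor dimers, with antibodies against each partner (one per run) detecting binding. Scanned fluorescence was regression-normalized.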

Sequence | PBM binding z-score
ATATGTAGGTTAGCTGGGGTCACTCAGACTAGGC | 5.64
CCGACTGGGGCAAAGGTTACCCTACTCAGTACGA | 1.23
CCTAGTTGGTCAAGGTCACAGACGCTATAGGTAC | 4.29
TAGCCTAGGTCATTGGGCCAGTTTAGTACGCATC | 2.37
CCTTACGGGTCACGATGTTATAGCACGACGAGCG | 3.73
CGAACGAGGGCATGAGTTGATTGCAAATGCCGAT | 1.66
TCAGACAGGTGAAGGTAAATCAGGTACGCAGTCG | 1.2
AGTCAAAGTTCAGTACGAGGTAACGTAAAGCACG | 2.89
CGTCCAAGGTCAGCAGTTCAGTGAAAGCGACGTG | 3.56
ATCGCTAGGTAAAGTTCAGTGAAAGATCGATAGA | 0.735
ATATGTATGTTAGCTGGGGTCATTCAGACTAGGC | 5.07
TCTTGTAGATCAATAGAGGTTAGGAAAGTGCGCT | 1.05
TCTTCTAGATCAAGCAGGTTAAGAAAGCCTGAGT | 0.623
CCTGCTAGGTCATGGACAGCTAATCTACAGTATG | 1.56
TCTCGGAGGACACGATAGGTCAGAGCTCGACATC | 0.769
GCGACTGGGGCAAAGCAGGTTACAATAAGGTTGG | 0.294
TCATATAGGTAAAGGAGAAAGTCGAACGATATGA | 0.392
CGAACGAGGGCATGAGTTGATAACAAATGCCGAT | 1.04
GCGACTCGGGCATCAGCAGGTTACCATAACTTAA | -0.42
CCTACTGGCCCATTCAGAGGTCATTGATCATATG | 3.58

Sequence | PBM binding z-score
GGAACGAGGGCAAGTAGATAGCAGAGTTTGATGG | 0.536
TCGAGAAGGTTAGTCGGGGCATTCAGCCAACATA | 3.71
ATCTCTAGGTAACAAGTTCACTGAAAGAGAGGAC | 3.26
ACTAGCAGGCCAAGTTTGGGTCTCTCAAACAAAG | -0.766
TCTAGTTGGTCAAAGGGCACACACTCGAAATGCG | 1.78
CCTTACGGCTCACTCCAGGTTATAGCATCGGAGT | 0.016
ATCTCTAGGTAAAAGATCAGTGAATCCCGAGGAT | -0.291
CCAGACAGGTGCAAGGTAACTCAGTCTGGTACGC | -0.136
ATATGTAGATTAGCTGGGGTCATTCAGACTAGGC | 4.91
ATAGACAGGTGATGAAGGTAACTCAGGCTATCAT | 0.166
TAGCCAAGGTCATGCGGGCCAGTATAGTGTCGGC | 5.15
GCTGCTAGGTCAAGTTGGTCAGCTAACGGGTACG | 2.17
ATCTCTAGGTAACAAGTTCAGTTAAAGAGAGGAC | 2.23
ATACCAAGGTGATCGTGAGGTAGTTGATACTAAC | -0.169
AGAATGAGGTTATTAAGACCAGGGAATTGCGGTC | 1.69
TCTTGTAGATCAAGCAGGTTAAGAGAGCCTGAGT | 0.331
CAGCCTAGGGCAGGGCCAGTATAGGAGGAACGTT | -0.885
CATACAGGGTCAGCTAGGCCAGAGGAGGGACGGC | 3.53
ATATGTAGGTTAAGGGTCATTCACGTTGGTTCGC | 4.75
ATCGAAAGGTCGATGAGGTGAGTATACACCGTTT | 5.2

The sequences below were run on VDR homodimer (NR concentration 270 nM) in the same assay as above.
Procedure, shortened: as §1

Sequence | PBM binding z-score
ATATGTAGGTTAGCTGGGGTCACTCAGACTAGGC | 2.95
CCGACTGGGGCAAAGGTTACCCTACTCAGTACGA | 0.136
CCTAGTTGGTCAAGGTCACAGACGCTATAGGTAC | 3.55
TAGCCTAGGTCATTGGGCCAGTTTAGTACGCATC | 1.46
CCTTACGGGTCACGATGTTATAGCACGACGAGCG | 0.567
CGAACGAGGGCATGAGTTGATTGCAAATGCCGAT | 1.94
TCAGACAGGTGAAGGTAAATCAGGTACGCAGTCG | 0.53
AGTCAAAGTTCAGTACGAGGTAACGTAAAGCACG | 2.62
CGTCCAAGGTCAGCAGTTCAGTGAAAGCGACGTG | 2.41
ATCGCTAGGTAAAGTTCAGTGAAAGATCGATAGA | 1.49
ATATGTATGTTAGCTGGGGTCATTCAGACTAGGC | 4.67
TCTTGTAGATCAATAGAGGTTAGGAAAGTGCGCT | 0.48
TCTTCTAGATCAAGCAGGTTAAGAAAGCCTGAGT | 0.0619
CCTGCTAGGTCATGGACAGCTAATCTACAGTATG | 0.0193
TCTCGGAGGACACGATAGGTCAGAGCTCGACATC | 0.242
GCGACTGGGGCAAAGCAGGTTACAATAAGGTTGG | -0.351
TCATATAGGTAAAGGAGAAAGTCGAACGATATGA | -0.11
CGAACGAGGGCATGAGTTGATAACAAATGCCGAT | 1.48
GCGACTCGGGCATCAGCAGGTTACCATAACTTAA | -0.501
CCTACTGGCCCATTCAGAGGTCATTGATCATATG | 3.87

Sequence | PBM binding z-score
GGAACGAGGGCAAGTAGATAGCAGAGTTTGATGG | 1.29
TCGAGAAGGTTAGTCGGGGCATTCAGCCAACATA | 1.2
ATCTCTAGGTAACAAGTTCACTGAAAGAGAGGAC | 3.99
ACTAGCAGGCCAAGTTTGGGTCTCTCAAACAAAG | -0.181
TCTAGTTGGTCAAAGGGCACACACTCGAAATGCG | 0.575
CCTTACGGCTCACTCCAGGTTATAGCATCGGAGT | 0.0912
ATCTCTAGGTAAAAGATCAGTGAATCCCGAGGAT | -0.0729
CCAGACAGGTGCAAGGTAACTCAGTCTGGTACGC | 0.489
ATATGTAGATTAGCTGGGGTCATTCAGACTAGGC | 4.47
ATAGACAGGTGATGAAGGTAACTCAGGCTATCAT | -0.14
TAGCCAAGGTCATGCGGGCCAGTATAGTGTCGGC | 3.39
GCTGCTAGGTCAAGTTGGTCAGCTAACGGGTACG | 0.704
ATCTCTAGGTAACAAGTTCAGTTAAAGAGAGGAC | 2.34
ATACCAAGGTGATCGTGAGGTAGTTGATACTAAC | 0.0713
AGAATGAGGTTATTAAGACCAGGGAATTGCGGTC | 0.915
TCTTGTAGATCAAGCAGGTTAAGAGAGCCTGAGT | -0.291
CAGCCTAGGGCAGGGCCAGTATAGGAGGAACGTT | -0.621
CATACAGGGTCAGCTAGGCCAGAGGAGGGACGGC | 1.36
ATATGTAGGTTAAGGGTCATTCACGTTGGTTCGC | 4.09
ATCGAAAGGTCGATGAGGTGAGTATACACCGTTT | 1.17
